# Assay results reported in PubChem BioAssay (NCATS).
# Where “and” joins values, the source holds several entries; their conditions need not be identical. Equal values may be shown once. Records with an inconclusive call do not appear. A call without a number means that no potency is given here. A number with no mark means an inactive call. Calls of active or inactive are those of the source. The call rests on the fitted dose curve; in most records, active means well fitted curve in the direction sought with a large enough effect; inconclusive means small, poorly fitted or top-dose-only effect, or another doubt; inactive means no such curve, though single readings can be large; an effect the other way counts as inactive or inconclusive. Peptide text beside a SMILES is read from it. * marks the point of attachment. βNA = c1ccc2cc(N*)ccc2c1; Cbz = O=C(OCc1ccccc1)*
# Key:
# [1] = molecular target: Cellular tumor antigen p53 (Homo sapiens) (UniProt P04637); assay: Primary qHTS for small molecule compounds that upregulate eGFP-tagged delta133p53alpha (in N-terminal) cells. (AID 2060322); conditions: NCI-H358 eGFP-delta133p53alpha fluorescence, 24 h; activation: hits give high values; further: nearly all actives have a fitted effect of over 75% in size; further: potency means the concentration at half of the fitted maximal effect; on activation: series mostly up to about 56 µM
# Chain of Cellular tumor antigen p53 (Homo sapiens) (P04637 whole entry, looked up): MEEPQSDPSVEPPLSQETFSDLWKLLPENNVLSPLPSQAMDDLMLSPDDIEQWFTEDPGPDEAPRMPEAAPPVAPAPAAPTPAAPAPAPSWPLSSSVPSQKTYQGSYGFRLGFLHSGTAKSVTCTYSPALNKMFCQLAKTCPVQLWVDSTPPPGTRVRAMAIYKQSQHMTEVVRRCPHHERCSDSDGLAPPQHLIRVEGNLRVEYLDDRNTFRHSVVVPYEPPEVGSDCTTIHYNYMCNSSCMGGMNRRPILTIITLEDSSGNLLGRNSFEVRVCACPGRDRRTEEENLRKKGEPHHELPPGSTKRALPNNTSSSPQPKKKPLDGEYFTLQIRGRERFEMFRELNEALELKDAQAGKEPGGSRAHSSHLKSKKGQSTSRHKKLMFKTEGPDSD
# How it was run: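 NCI-H358 cells pre-induced 24 h with 10 ng/ml doxycycline to express N-terminal eGFP-delta133p53alpha, then dosed 24 h at 37C without doxycycline; fixed, Hoechst-stained, GFP intensity by laser scanning cytometry, normalized to DMSO (0%) and 57.5 uM 5-azacytidine (100%).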
# [2] = molecular target: Aldehyde dehydrogenase, mitochondrial (Homo sapiens) (UniProt P05091); assay: qHTS for Inhibitors of the Aldehyde Dehydrogenase Family (ALDH2) Primary screen (AID 2061308); further: nearly all actives have a fitted effect of over 55% in size
# [3] = molecular target: Retinaldehyde dehydrogenase 3 (Homo sapiens) (UniProt P47895); assay: qHTS for Inhibitors of the Aldehyde Dehydrogenase Family (ALDH1A3) Primary screen (AID 2061315)
Compound,activation [1] [%],Potency [2],Potency [3],Potency [1],"activity change, negative = inhibition [2]","activity change, negative = inhibition [3]"
C=C(C)C1CC[C@]2(C(=O)O)CC[C@]3(C(=O)O)[C@H](CCC4[C@@]5(C)CC[C@H](O)C(C)(C)C5CC[C@]43C)C12 (some centres not stated),-12.5,inactive,inactive,–,–,–
CC[C@]12CCCN3CCc4c(n(c5ccccc45)C(=O)C1)[C@@H]32,–,inactive,inactive,13.8 µM (active) and 10.7 µM (active),–,–
COc1cc(C(=O)OC[C@H]2O[C@H](O[C@@]3(CO)O[C@@H](CO)[C@H](O)[C@H]3O)[C@H](O)[C@@H](O)[C@@H]2O)ccc1O,-1.53,inactive,inactive,–,–,–
COc1ccc2c3c1O[C@H]1C[C@@H](O)C=C[C@@]31CCN(C)C2,27.7,inactive,inactive,–,–,–
CN1CCc2cc(Cl)c(O)cc2[C@@H](c2cccc3c2OCC3)C1,-1.67,inactive,inactive,–,–,–
COc1ccc([C@H]2Cc3cccc(O)c3C(=O)O2)cc1OC,6.87,inactive,inactive,–,–,–
CC1OC(=O)C[C@@H]2C(C(=O)O)=CO[C@@H](O[C@H]3O[C@H](CO)[C@@H](O)[C@H](O)[C@H]3O)[C@H]12 (some centres not stated),-23.2,inactive,inactive,–,–,–
CC(C)Oc1ccc(-c2nc(-c3cccc4c3CCC4NCCC(=O)O)no2)cc1C#N (configuration not stated),0,inactive,inactive,–,–,–
COc1cc(C(CO)CO[C@@H]2O[C@H](CO)[C@@H](O)[C@H](O)[C@H]2O)ccc1O (some centres not stated),-11.5,inactive,inactive,–,–,–
C=C1C[C@]23C[C@H]1CC[C@H]2[C@]1(C)CCC[C@@]2(CO)C(=O)O[C@H]([C@H]21)[C@@H]3O,-6.11,inactive,inactive,–,–,–
CC(=O)O[C@H]1[C@H](O)C[C@@]2(C)C(CC[C@]3(C)C2CC=C2C4CC(C)(C)CC[C@]4(C(=O)O)CC[C@]23C)C1(C)C (some centres not stated),-12.5,inactive,inactive,–,–,–
C=C1Cc2c(Cl)cc3[nH]c4c5c3c2[C@@]2(O)[C@@H]1C[C@@H]2C(C)(C)O[C@H]5C1CC[C@@]2(O)[C@@]35O[C@@H]3[C@H]3OC(C)(C)[C@H]3O[C@H]5CC[C@]2(C)[C@@]41C (some centres not stated),-14.5,inactive,inactive,–,–,–
CC1CC2(O)OC(=O)C3=C2C(CCC3)[C@@]12C[C@@H](c1ccoc1)OC2=O (some centres not stated),-12.2,inactive,inactive,–,–,–
C[C@@H]1CC[C@]2(C(=O)O[C@@H]3O[C@H](CO)[C@@H](O)[C@H](O)[C@H]3O)CC[C@]3(C)C(=CCC4[C@@]5(C)C[C@@H](O)[C@H](O)[C@@](C)(C(=O)O[C@H]6[C@H](O)C[C@@]7(C)C(CC[C@]8(C)C7CC=C7[C@H]9[C@](C(=O)O[C@@H]%10O[C@H](CO)[C@@H](O)[C@H](O)[C@H]%10O)(CC[C@@H](C)[C@@]9(C)O)CC[C@]78C)[C@@]6(CO)C(=O)O)C5CC[C@]43C)[C@@H]2[C@]1(C)O (some centres not stated),0,–,–,–,-16.3% [at 11.2 µM],-6.62% [at 11.2 µM]
COC(=O)c1cc(CN2CCN(C(=N)N)CC2)cc(C(=O)N2CCN(C(=O)c3ccc(C(=N)N)cc3)CC2)c1,1,inactive,inactive,–,–,–
C=C1CC2C(C)(CCC(=O)O)C(C(C)(C)O)CCC2(C)C2(C(=O)OC)C(=O)C(C)(O)C(=O)C12C (configuration not stated),-21.4,inactive,inactive,–,–,–
COc1ccc(CNC(=O)c2sc3nc(C)cc(C)c3c2N)cc1,-8.11,inactive,inactive,–,–,–
CC1CCC2(C)CCC3(C)C(=CCC4C5(C)CCC(O)C(C)(C(=O)O)C5CCC43C)C2C1C (configuration not stated),19.6,inactive,inactive,–,–,–
COC(=O)c1ccc(OC)cc1O[C@@H]1O[C@H](CO[C@@H]2OC[C@@H](O)[C@H](O)[C@H]2O)[C@@H](O)[C@H](O)[C@H]1O,-22.3,inactive,inactive,–,–,–
CC(C)c1c(O)ccc2c1CC[C@H]1C(C)(C)CCC[C@]21C,25.9,inactive,inactive,–,–,–
CC(=O)O[C@@H]1C2=C(O)C(=O)[C@](C)(OC(C)=O)C(=O)C2=CO[C@@]12O[C@@H](C)CC[C@H]2OC(C)=O,-18.3,inactive,inactive,–,–,–
COC(=O)[C@H](Cc1cccc(C(=N)N)c1)[C@@H](C)NC(=O)c1ccc(-c2cc[n+]([O-])cc2)cc1,8.93,inactive,inactive,–,–,–

Compound,activation [1] [%],Potency [2],Potency [3],Potency [1],"activity change, negative = inhibition [2]","activity change, negative = inhibition [3]"
O=C(O)CC1(O)C(=O)Nc2ccccc21 (configuration not stated),1.79,inactive,inactive,–,–,–
CCC(CCO[C@@H]1O[C@H](CO[C@H]2OC[C@](O)(CO)[C@H]2O)[C@@H](O)[C@H](O)[C@H]1O)C(C)(C)O (some centres not stated),-6.87,inactive,inactive,–,–,–
CC(O)CO[C@@H]1O[C@H](CO)[C@@H](O)[C@H](O)[C@H]1O (some centres not stated),-4.58,inactive,inactive,–,–,–
CC1(C)CCC[C@]2(C)C1CC=C(CO)[C@H]2CC/C(=C/CO)CO (some centres not stated),-15.3,inactive,inactive,–,–,–
Nc1ncnc2c1nc(Cl)n2C1OC2COP(=O)(O)OC2C1O (configuration not stated),-12.3,inactive,inactive,–,–,–
C/C=C(\C)C(=O)O[C@H]1[C@H](O)[C@]2(COC(C)=O)[C@H](O)C[C@]3(C)C(=CCC4[C@@]5(C)CC[C@H](O[C@@H]6O[C@H](C(=O)O)[C@@H](O[C@@H]7O[C@H](CO)[C@@H](O)[C@H](O)[C@H]7O)[C@H](O)[C@H]6O[C@@H]6O[C@H](CO)[C@@H](O)[C@H](O)[C@H]6O)[C@](C)(CO)C5CC[C@]43C)[C@@H]2CC1(C)C (some centres not stated),-8.4,inactive,inactive,–,–,–
CC1=C(C(=O)O)/C(=C/CO[C@@H]2O[C@H](COC(=O)/C=C/c3ccc(O)cc3)[C@@H](O)[C@H](O)[C@H]2O)C(O)C1 (some centres not stated),-17.6,inactive,inactive,–,–,–
C[C@@H]1O[C@@H](OC2C(CO)OC(OCC3OC(OC(=O)[C@]45CCC(C)(C)CC4C4=CCC6[C@@]7(C)CC[C@@H](O)[C@](C)(C(=O)O)C7CC[C@@]6(C)[C@]4(C)CC5)C(O)C(O)C3O)C(O)C2O)[C@H](O)[C@H](O)[C@H]1O (some centres not stated),-3.82,inactive,inactive,–,–,–
COc1cc(O)cc2c1C(=O)OC(C)C2 (configuration not stated),-13,inactive,inactive,–,–,–
CC(=O)N[C@H]1[C@H](O[C@H]2CC[C@@]3(C)C(CC[C@]4(C)C3CC=C3C5CC(C)(C)CC[C@]5(C(=O)O)C(O)C[C@]34C)C2(C)C)O[C@H](CO[C@@H]2O[C@H](C)[C@H](O)[C@H](O)[C@H]2O[C@@H]2OC[C@@H](O)[C@H](O)[C@H]2O)[C@@H](O)[C@@H]1O (some centres not stated),13.4,inactive,inactive,–,–,–
COC(=O)C1=CO[C@@H](O[C@@H]2O[C@H](CO)[C@@H](O)[C@H](O)[C@H]2O)[C@H]2[C@@H]1[C@H](O)C[C@]2(C)O,3.57,inactive,inactive,–,–,–
C[C@H]1CCN2C[C@]34C[C@@]5(C(=O)Nc6c5ccc5c6OC=CC(C)(C)O5)C(C)(C)C3C[C@]12C(=O)N4C (some centres not stated),5.34,inactive,inactive,–,–,–
COc1c(C)c(OCC=C(C)C)cc2c1C(=O)NC2=O,-12.2,inactive,inactive,–,–,–
CCC[C@@H]1O[C@@H]2C[C@H]3[C@@H]4CCC5=CC(=O)C=C[C@]5(C)[C@H]4[C@@H](O)C[C@]3(C)[C@]2(C(=O)CO)O1,6.33,inactive,inactive,–,–,–
CCC[C@@H]1C[C@@H](C(=O)N[C@@H]([C@H]2O[C@H](SC)[C@H](O)[C@@H](O)[C@@H]2O)[C@@H](C)O)N(C)C1,7,inactive,inactive,–,–,–
C[C@@H]1O[C@@H](O[C@@H]2[C@@H](O)[C@@H](O)[C@H](O[C@@H]3[C@@H](O)[C@@H](O[C@]4(CO)O[C@H](CO)[C@@H](O)[C@@H]4OC(=O)/C=C/c4ccc(O)cc4)O[C@H](CO)[C@H]3OC(=O)/C=C/c3ccc(O)cc3)O[C@H]2C)[C@H](O)[C@H](O)[C@H]1O,3.82,inactive,inactive,–,–,–
CC(C)CC(NC(=O)OCc1ccccc1)C(=O)NC(CC(C)C)C(=O)NC(CCC(=O)O)C(=O)Nc1ccc2ccccc2c1 (stereo not drawn) (Cbz-Leu-Leu-Glu-βNA; configuration not given here),-5.67,inactive,inactive,–,–,–
CC1(C)CC[C@]2(C(=O)O[C@@H]3O[C@H](CO)[C@@H](O)[C@H](O)[C@H]3O)CC[C@]3(C)C(=CCC4[C@@]5(C)C[C@@H](O)[C@H](O)[C@@](C)(CO)C5[C@H](O)C[C@]43C)C2[C@@H]1O (some centres not stated),-5.34,inactive,inactive,–,–,–
COc1cc2occc2c(O[C@@H]2O[C@H](CO)[C@@H](O)[C@H](O)[C@H]2O)c1CCC(=O)O,9.16,inactive,inactive,–,–,–
C=C1CC[C@@H](O)[C@]2(C)C[C@H]3OC(=O)C(=C)[C@H]3CC12 (some centres not stated),–,inactive,inactive,21.3 µM (active),–,–
Cc1ccc(N2CCN(S(=O)(=O)N3CCCCC3)CC2)c(C)c1,17.9,inactive,inactive,–,–,–
CC1(C)CC[C@]2(C(=O)O[C@@H]3O[C@H](CO[C@@H]4O[C@H](CO)[C@@H](O)[C@H](O)[C@H]4O)[C@@H](O)[C@H](O[C@@H]4O[C@H](CO)[C@@H](O)[C@H](O)[C@H]4O)[C@H]3O)[C@H](O)C[C@]3(C)C(=CCC4[C@@]5(C)CC[C@H](O[C@@H]6OC[C@@H](O)[C@H](O)[C@H]6O)[C@@](C)(C(=O)O)C5CC[C@]43C)[C@@H]2C1 (some centres not stated),7.63,inactive,inactive,–,–,–
